Data from PubChem BioAssay (Tox21).
Records with an inconclusive call do not appear. Activity calls are given as the source filed them. Unless noted, calls come from the whole dose curve; as a rule, active = well fitted curve in the direction sought with a large enough effect in the repeat runs; inconclusive = weak or mixed curves; inactive = no such curve, though single readings can be large; an effect the other way counts as inactive or inconclusive.

Key:
[1] = biological target: Peroxisome proliferator-activated receptor delta (Homo sapiens) (UniProt Q03181); experiment: qHTS assay to identify small molecule agonists of the peroxisome proliferator-activated receptor delta (PPARd) signaling pathway (AID 743212; calls by dose curve; note: potency is the fitted concentration of half-maximal effect)
Sequence of Peroxisome proliferator-activated receptor delta (Homo sapiens) (Q03181 whole entry, looked up): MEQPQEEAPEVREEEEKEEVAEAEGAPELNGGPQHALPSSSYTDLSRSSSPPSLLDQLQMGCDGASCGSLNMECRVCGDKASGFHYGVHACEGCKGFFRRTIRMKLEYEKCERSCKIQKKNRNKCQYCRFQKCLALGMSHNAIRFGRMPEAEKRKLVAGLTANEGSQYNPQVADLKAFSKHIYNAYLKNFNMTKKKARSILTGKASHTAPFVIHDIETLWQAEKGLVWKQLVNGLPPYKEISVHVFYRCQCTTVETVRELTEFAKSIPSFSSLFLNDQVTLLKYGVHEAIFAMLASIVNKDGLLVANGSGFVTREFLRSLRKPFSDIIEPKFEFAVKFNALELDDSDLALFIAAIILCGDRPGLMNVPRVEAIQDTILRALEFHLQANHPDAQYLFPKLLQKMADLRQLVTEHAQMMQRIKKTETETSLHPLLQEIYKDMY
Method in brief: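 Tox21 library screened in GeneBLAzer PPARd UAS-bla HEK293H cells. After compound treatment at 37 C, a FRET-based beta-lactamase substrate was applied for 2 h and fluorescence recorded.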

[2] = qHTS assay to identify small molecule agonists of the farnesoid-X-receptor (FXR) signaling pathway - cell viability counter screen (AID 743218); note: nearly all actives have a fitted effect of over 45% in size; note: potency is the fitted concentration of half-maximal effect
Method in brief: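 Luminescence from CellTiter-Glo, read after 30 min at RT, reports viability of GeneBLAzer FXR-UAS-bla HEK 293T cells treated 16 h with compounds in the wells used for the beta-lactamase reporter.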

[3] = biological target: Bile acid receptor (Homo sapiens) (UniProt Q96RI1); experiment: qHTS assay to identify small molecule agonists of the farnesoid-X-receptor (FXR) signaling pathway (AID 743220; active = well fitted activation curve with a large enough effect in the signal ratio in the repeat runs, not every such curve was filed as active; the % refers to the signal ratio)
Sequence of Bile acid receptor (Homo sapiens) (Q96RI1 whole entry, looked up): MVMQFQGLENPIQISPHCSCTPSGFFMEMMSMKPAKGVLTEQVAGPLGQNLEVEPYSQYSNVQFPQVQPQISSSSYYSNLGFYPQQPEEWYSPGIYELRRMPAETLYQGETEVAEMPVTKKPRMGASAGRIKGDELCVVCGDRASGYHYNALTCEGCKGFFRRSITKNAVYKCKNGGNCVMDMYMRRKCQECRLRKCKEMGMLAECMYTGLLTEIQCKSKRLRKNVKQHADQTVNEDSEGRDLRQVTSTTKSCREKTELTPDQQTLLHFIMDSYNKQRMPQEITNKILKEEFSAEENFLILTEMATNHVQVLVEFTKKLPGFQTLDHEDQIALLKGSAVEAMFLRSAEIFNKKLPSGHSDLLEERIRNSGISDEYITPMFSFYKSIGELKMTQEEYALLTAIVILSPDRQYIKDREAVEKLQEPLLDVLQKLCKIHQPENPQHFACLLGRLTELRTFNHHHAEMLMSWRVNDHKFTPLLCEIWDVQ
Method in brief: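 FXR-UAS-bla HEK 293T cells carrying a UAS-driven beta-lactamase reporter were plated for 5 h at 37C/5% CO2, then exposed to DMSO-dissolved Tox21 10K compounds for 16 h at 37C. A LiveBLAzer B/G FRET substrate was loaded for 2 h at room temperature before fluorescence reading.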

[4] = qHTS assay to identify small molecule antagonists of the farnesoid-X-receptor (FXR) signaling pathway - cell viability counter screen (AID 743221; active = well fitted cell-killing curve with a large enough effect in the repeat runs, not every such curve was filed as active; note: nearly all actives have a fitted effect of over 50% in size; note: potency is the fitted concentration of half-maximal effect)
Method in brief: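 HEK 293T FXR-bla cells, 5 h pre-incubation; compound + CDCA 50 uM final, 16 h, 37 C; beta-lactamase FRET read first, then CellTiter-Glo luminescence, 30 min RT.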

[5] = biological target: Vitamin D3 receptor (Homo sapiens) (UniProt P11473); experiment: qHTS assay to identify small molecule agonists of the vitamin D receptor (VDR) signaling pathway (AID 743222; calls by dose curve)
Sequence of Vitamin D3 receptor (Homo sapiens) (P11473 whole entry, looked up): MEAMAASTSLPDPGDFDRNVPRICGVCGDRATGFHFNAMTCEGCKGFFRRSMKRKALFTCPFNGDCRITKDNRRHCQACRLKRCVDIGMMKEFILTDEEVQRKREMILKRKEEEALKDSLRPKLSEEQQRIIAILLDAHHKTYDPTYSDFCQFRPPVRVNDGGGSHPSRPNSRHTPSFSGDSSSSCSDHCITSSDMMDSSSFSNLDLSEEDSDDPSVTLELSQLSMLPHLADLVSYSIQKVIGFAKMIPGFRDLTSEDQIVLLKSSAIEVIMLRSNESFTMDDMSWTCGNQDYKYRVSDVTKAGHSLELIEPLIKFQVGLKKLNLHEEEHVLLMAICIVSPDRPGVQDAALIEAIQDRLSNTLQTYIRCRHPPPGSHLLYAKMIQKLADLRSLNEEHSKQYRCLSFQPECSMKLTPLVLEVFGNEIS
Method in brief: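 Beta-lactamase reporter readout (LiveBLAzer B/G FRET, 2 h RT) in VDR-bla cells after 16 h compound treatment at 37C, 5% CO2; cells pre-incubated 4 h before pin transfer of DMSO solutions.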

[6] = qHTS assay to identify small molecule agonists of the vitamin D receptor (VDR) signaling pathway - cell viability counter screen (AID 743224); note: nearly all actives have a fitted effect of over 50% in size; note: potency is the fitted concentration of half-maximal effect
Method in brief: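 Cytotoxicity counter screen: VDR-bla cells, 16 h compound exposure at 37C, 5% CO2; CellTiter-Glo luminescence, 30 min RT, same wells as bla read.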

[7] = qHTS assay to identify small molecule antagonists of the vitamin D receptor (VDR) signaling pathway - cell viability counter screen (AID 743225); note: nearly all actives have a fitted effect of over 50% in size
Method in brief: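 Viability counter screen run in the same wells as the beta-lactamase reporter assay: HEK 293T VDR-UAS-bla cells, 16 h compound exposure at 37C with 3 nM (final) 1-alpha,25-dihydroxyvitamin D3. CellTiter-Glo luminescence, 30 min, room temperature.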

[8] = biological target: Peroxisome proliferator-activated receptor delta (Homo sapiens) (UniProt Q03181); experiment: qHTS assay to identify small molecule antagonists of the peroxisome proliferator-activated receptor delta (PPARd) signaling pathway (AID 743215; active = well fitted inhibition curve with a large enough effect in the signal ratio in the repeat runs, not every such curve was filed as active; the % refers to the signal ratio;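 note: cells stimulated with agonist L165041 at 300 nM final during compound exposure; series mostly up to about 62 µM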)
Method in brief: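 HEK293H GeneBLAzer PPARd UAS-bla reporter cells; cpd + L165041 300 nM final, 17 h 37 C; LiveBLAzer B/G FRET substrate 2 h RT; fluorescence intensity read-out. Antagonist mode.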

[9] = qHTS assay to identify small molecule antagonists of the peroxisome proliferator-activated receptor delta (PPARd) signaling pathway - cell viability counter screen (AID 743213); note: nearly all actives have a fitted effect of over 50% in size
Method in brief: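 PPARd-bla HEK293H cells were treated with compounds plus agonist L165041 (300 nM final) for 17 h at 37 C. Viability was then read in the same wells by CellTiter-Glo luminescence after 30 min at room temperature.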

[10] = biological target: Vitamin D3 receptor (Homo sapiens) (UniProt P11473); experiment: qHTS assay to identify small molecule antagonists of the vitamin D receptor (VDR) signaling pathway (AID 743223; active = well fitted inhibition curve with a large enough effect in the signal ratio in the repeat runs, not every such curve was filed as active; the % refers to the signal ratio)
Method in brief: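 Beta-lactamase reporter read-out: FRET substrate fluorescence after 2 h at room temperature, following 16 h exposure of VDR-bla cells to test compound plus 3 nM (final) 1alpha,25-dihydroxyvitamin D3 agonist at 37C.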

Measured: Potency

COc1cccc(C(=O)CCN[C@@H](C)[C@H](O)c2ccccc2)c1
active: [6] 33.5 µM
not listed: [8] | [9] | [10]
inactive: all other assays above

CC(C)CC(C)N (stereo unspecified)
inactive: [1] | [8] | [2] | [4] | [6] | [7]

ClC1=C(Cl)[C@]2(Cl)[C@H]3[C@H]([C@H]4C=C[C@H]3C4)[C@@]1(Cl)C2(Cl)Cl
inactive: [1] | [9] | [2] | [4] | [6]

CCN(CC)c1c([N+](=O)[O-])cc(C(F)(F)F)c(N)c1[N+](=O)[O-]
not listed: [2] | [3]
inactive: all other assays above

COP(=O)(OC)SCn1c(=O)oc2cc(Cl)cnc21
inactive: [1] | [9] | [4] | [5]

O=[N+]([O-])c1ccc2ccc3cccc4ccc1c2c34
not listed: [1]
inactive: all other assays above

Clc1ccc(CO/N=C(\Cn2ccnc2)c2ccc(Cl)cc2Cl)c(Cl)c1
inactive: [1] | [9] | [8] | [4] | [5] | [6]

CC(C)[C@H](C(=O)O[C@H](C#N)c1cccc(Oc2ccccc2)c1)c1ccc(Cl)cc1
inactive: [1] | [9] | [4]

O=C1c2ccccc2C(=O)C1C(=O)C(c1ccccc1)c1ccc(Cl)cc1 (stereo unspecified)
active: [2] 38.9 µM | [6] 21.9 µM
inactive: [1] | [9] | [4] | [5] | [10]

Nc1ccccc1C(=O)OC/C=C/c1ccccc1
active: [6] 49.1 µM
inactive: [1] | [9] | [8] | [4]

COc1cccc2c1C(=O)c1c(O)c3c(c(O)c1C2=O)C[C@@](O)(C(=O)CO)CC3OC1CC(N2CCOC(OC)C2)C(O)C(C)O1 (stereo partly specified)
inactive: [1] | [9] | [2] | [4] | [6]

Clc1ccc(CCC(Cn2ccnc2)Sc2c(Cl)cccc2Cl)cc1 (stereo unspecified)
inactive: [1] | [5]

CCOP(=S)(OCC)OC(Cl)C(Cl)(Cl)Cl (stereo unspecified)
not listed: [3] | [9] | [10]
inactive: all other assays above

Cc1cc(N=Nc2ccccc2C)ccc1N
inactive: [9] | [8] | [2] | [3] | [4] | [7]

COc1cc(C=O)cc2c1[C@H](COC(N)=O)[C@]1(OC(C)=O)ON2C[C@H]2[C@@H]1N2C(C)=O
inactive: [1] | [9] | [5] | [6] | [7]

CC(C)N1C(=O)N(c2ccccc2)CSC1=NC(C)(C)C
inactive: [1] | [4] | [5]
active: [6] 49 µM

CCCCCCCCCCCCBr
active: [2] 13.8 µM | [4] 43.6 µM
inactive: [1] | [9] | [5] | [10] | [6]

C[C@]12CC[C@@H]3c4ccc(OC(=O)N(CCCl)CCCl)cc4CC[C@H]3[C@@H]1CC[C@@H]2O
inactive: [1] | [6] | [7]

COc1ccc(N)cc1N
inactive: [1] | [2] | [4] | [5] | [10]

CCOC(=O)OC1=C(c2cc(C)ccc2C)C(=O)NC12CCC(OC)CC2 (stereo unspecified)
not listed: [3] | [8] | [10]
inactive: all other assays above

[Cl][Sb]([Cl])[Cl]
inactive: [1] | [9] | [2] | [4] | [6]

CC(C)OC(=S)S
inactive: [1] | [9] | [2] | [4] | [7]

OC(c1ccc(Cl)cc1)(c1ccc(Cl)cc1)C(Cl)(Cl)Cl
not listed: [2] | [3] | [6]
inactive: all other assays above

O=C1NCN(c2ccccc2)C12CCN(CC1COc3ccccc3O1)CC2 (stereo unspecified)
not listed: [2] | [3] | [9]
inactive: all other assays above

CC1(C)[C@H](C(=O)O[C@H](C#N)c2cccc(Oc3ccccc3)c2)[C@@H]1/C=C(\Cl)C(F)(F)F
inactive: [1] | [2]

FC(F)(F)c1cccc(C2=CCN(CCc3ccc4ccccc4c3)CC2)c1
not listed: [3] | [6] | [8]
inactive: all other assays above

COP(=S)(OC)Oc1cc(Cl)c(Br)cc1Cl
not listed: [3] | [4] | [8]
inactive: all other assays above

CCCCCCCCCCCCCCC(Br)C(=O)O (stereo unspecified)
inactive: [8] | [10]
active: [1] 13.8 µM | [2] 21.9 µM

O=C/C(Cl)=C(/Cl)C(=O)O
inactive: [1] | [9] | [4] | [5] | [6] | [7]

CC(=O)[O-].[Tl+]
inactive: [9] | [2] | [4] | [6]

FC(Cl)(Cl)Cl
inactive: [9] | [2] | [4] | [5] | [6] | [7]
